An excerpt weighted towards active compounds, which were near 2.3% of everything screened.
MCL1 BIM primary – MCL1-BIM-BH3 interaction inhibition (human) | Q07820 | GST-MCL1 / FITC-Bim-BH3 fluorescence polarization | inhibition, % at 10.9 µM | hit rate 0.68% among 320,000;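 active means inhibition above the mean inhibition of all tested compounds plus 3 SD, set per campaign, cut at about 40% in these data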;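 further: 0% = DMSO wells and 100% = unlabeled Bim-BH3 peptide control; higher means more loss of mP so more displacement of Bim peptide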
BCLXL inh – inhibitors of human Bcl-xL | Q07817 | GST-Bcl-xL / FITC-Bim BH3 peptide fluorescence polarization | inhibition, % at 10.9 µM | hit rate 0.7% among 320,000;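 active means inhibition above the mean of all tested compounds plus 3 SD, cutoff set per campaign, cut at about 30% in these data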;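 further: 0% = DMSO wells and 100% = unlabeled Bim-BH3 peptide competitor; inhibitors lower millipolarization by displacing the labeled peptide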
Mcl1-Bid inh – disrupts binding of human Mcl-1 to Bid peptide. Q07820. TR-FRET Mcl-1/Bid-Dy647 peptide binding, 1536-well. inhibition, % at 21.7 µM. hit rate 0.97% among 220,000;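 active means compounds that cut the binding signal by more than half at the single screening dose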;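 further: His-tagged Mcl-1 with europium anti-His antibody binding Bid BH3 peptide; 0% = Mcl-1 plus peptide wells and 100% = peptide-only wells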
Mcl1-Noxa inh – disrupts binding of human Mcl-1 to Noxa peptide; hit rate 1.5% among 220,000; Q07820; inhibition, % at 21.7 µM; AID 1022; TR-FRET Mcl-1/Noxa peptide binding, 2 h;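 active means compounds that cut the protein-peptide binding signal by more than 50% relative to plate controls in a single-dose test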;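 further: His-tagged Mcl-1 with rhodamine Noxa BH3 peptide and terbium anti-His antibody; 0% = Mcl-1 plus Noxa peptide wells and 100% = peptide-only wells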
GLD-1 TGE inh – GLD-1-TGE RNA interaction inhibition (C. elegans). purified GLD-1 + fluorescein TGE RNA, fluorescence polarization. inhibition, % at 5.96 µM. hit rate 0.44% among 320,000. AID 2280;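 active means percent inhibition above a per-plate cutoff, the plate mean of test compounds plus 3 SD, cut at about 30% in these data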;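 further: 0% = DMSO wells with GLD-1 and probe and 100% = wells lacking GLD-1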
Target sequence (Q17339 whole entry, looked up): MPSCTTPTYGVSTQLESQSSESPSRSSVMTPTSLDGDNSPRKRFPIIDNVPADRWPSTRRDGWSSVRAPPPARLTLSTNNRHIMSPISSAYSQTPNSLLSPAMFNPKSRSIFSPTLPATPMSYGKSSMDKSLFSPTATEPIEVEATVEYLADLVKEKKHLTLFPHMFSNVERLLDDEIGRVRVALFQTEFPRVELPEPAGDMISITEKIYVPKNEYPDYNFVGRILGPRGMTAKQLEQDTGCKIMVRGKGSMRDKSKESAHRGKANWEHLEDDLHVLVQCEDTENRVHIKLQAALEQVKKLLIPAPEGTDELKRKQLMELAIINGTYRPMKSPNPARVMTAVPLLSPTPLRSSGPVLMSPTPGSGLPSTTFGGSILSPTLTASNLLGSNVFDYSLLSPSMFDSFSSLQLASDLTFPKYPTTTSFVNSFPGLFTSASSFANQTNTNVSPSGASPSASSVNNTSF
Mcl-1 Bim block – inhibitors of Bim-Mcl-1 interaction, human; inhibition, % at 10 µM; Bead-based flow cytometry, Bim peptide-Mcl-1 binding; hit rate 0.1% among 190,000; AID 1009; in the data active means inhibition above about 40%;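 further: 0% = no compound tracer wells and 100% = peptide blocker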
Bcl-xL conf – Bcl-xL (human) inhibition, MCL1 counter-screen confirmation; shares compounds with MCL1 BIM primary; GST-Bcl-xL / FITC-Bim BH3 peptide FP binding; inhibition, % at 10.9 µM; hit rate 54% among 1,700;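 active means inhibition above a cutoff equal to the mean inhibition of all tested compounds plus 3 SD, cut at about 30% in these data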;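 further: 0% = DMSO wells and 100% = unlabeled Bim BH3 control peptide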
MCL1 inh confirm – MCL1-BIM-BH3 interaction inhibition, confirmation. shares compounds with MCL1 BIM primary. GST-MCL1 / FITC-Bim-BH3 fluorescence polarization. inhibition, % at 10.9 µM. hit rate 61% among 1,700;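 active means inhibition above the average of all tested compounds plus 3 SD, cut at about 40% in these data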;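 further: 0% = DMSO wells and 100% = unlabeled Bim-BH3 control peptide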
An asterisk follows results filed as active; x = no result given; + = active, no number.

SMILES	MCL1 BIM primary	BCLXL inh	Mcl1-Bid inh	Mcl1-Noxa inh	GLD-1 TGE inh	Mcl-1 Bim block	Bcl-xL conf	MCL1 inh confirm
Cc1ccc(-c2csc3ncn(CC#N)c(=O)c23)cc1C	59*	23	x	x	4	x	17	41*
CC1(OC(=O)c2ccco2)C(=O)C=C2C=C(C3CC3)OC=C2C1=O (stereo not drawn)	79*	75*	x	x	63*	x	40*	59*
COC1CCCN(Cc2c(C(=O)N3CCN(C4CCCCC4)CC3)nc3ccccn23)C1 (stereo not drawn)	70*	61*	x	x	35*	x	40*	42*
Cc1ccc(SCc2cc(=O)n(C)[nH]2)cc1	6	2	-62	15	0	-1	x	x
O=C(N/N=C/c1ccc(-c2ccc(S(=O)(=O)Nc3ncccn3)cc2)o1)c1cc2ccccc2cc1O	64*	14	51*	106*	6	4	16	57*
NC(=O)c1c(NC(=O)C2CC=CCC2C(=O)O)sc2c1CCCCC2 (stereo not drawn)	41*	27	x	x	2	x	20	20
O=C(N/N=C/c1ccncc1)c1cccc(N/N=C/c2ccncc2)c1	-5	-3	-2	13	-9	4	x	x
CCOc1ccc(S(=O)(=O)n2ccnc2C)cc1	-8	0	x	x	8	x	x	x
Cc1nn(C)cc1C1C2=C(CC(C)(C)CC2=O)N(c2ccccc2)C2=C1C(=O)CC(C)(C)C2	3	8	-33	-5	14	-3	x	x
O=[N+]([O-])c1c(NCCCO)cc(SCc2ccco2)c2nonc12	59*	31*	-82	11	5	-6	14	12
O=C1OC(Nc2cc(Br)cc3cccnc23)c2ccccc21 (stereo not drawn)	90*	64*	-41	11	11	-4	56*	68*
CC(=O)n1cc([C@H]2C=C(C(=O)N3CCN(Cc4ccccc4)CC3)O[C@@H](OCCCCO)C2)c2ccccc21	70*	7	3	-21	-7	-1	15	23
O=C(CN1C(=O)S/C(=C/c2cccn2-c2ccc(O)cc2)C1=O)N1CCCC1	1	8	x	x	-1	x	x	x
COc1ccc(C2CC(c3ccc(OC)cc3OC(C)=O)=NN2C(=O)c2ccccc2)cc1 (stereo not drawn)	92*	9	x	x	-7	x	36*	49*
COc1ccc(OC)c(-c2csc(NC(=O)C3=COCCO3)n2)c1	-4	0	x	x	4	x	x	x
C[C@H](CO)N1C[C@H](C)[C@@H](CN(C)S(=O)(=O)c2ccccc2)Oc2c(NC(=O)CCC(F)(F)F)cccc2C1=O	x	x	x	x	-1	x	x	x
Cc1ccc(CNC(=O)Cc2ccc(-n3cccc3)cc2)cc1	-6	2	-13	16	1	-2	x	x
NC(=O)c1sc2nc(-c3ccccc3)ccc2c1N	7	-4	x	x	-6	x	x	x
Oc1ccc(C(c2nnnn2C2CCCC2)N2CCc3ccccc3C2)cc1 (stereo not drawn)	11	10	-11	25	5	1	x	x
COc1ccc(Cn2nnnc2C(c2ccccc2OC)N2CCC(C(N)=O)CC2)cc1 (stereo not drawn)	6	6	-15	-13	2	0	x	x
C=CCn1c(SCC(=O)c2ccc(O)c(O)c2)nnc1-c1cccnc1	41*	9	-36	58*	4	x	12	47*
CCCC1=NN2C(=N)/C(=C\c3ccc(SCc4ccco4)o3)C(=O)N=C2S1	80*	70*	49	84*	24	2	7	26
COc1ccccc1CNC(=O)N1CCN(c2ccccc2Cl)CC1	-5	1	x	x	-3	x	x	x
Cc1cccn2c(=O)c3cc(C#N)c(=NC(=O)c4ccco4)n(Cc4ccco4)c3nc12	15	14	-20	40	4	x	x	x
COc1ccc(C(=O)NC(C)c2ccncc2)cc1S(=O)(=O)N(C)Cc1ccccc1 (stereo not drawn)	7	4	x	x	2	x	x	x
SMILES	MCL1 BIM primary	BCLXL inh	Mcl1-Bid inh	Mcl1-Noxa inh	GLD-1 TGE inh	Mcl-1 Bim block	Bcl-xL conf	MCL1 inh confirm
COC(=O)c1sc(S(=O)(=O)N2CCCCC2C)c(C(=O)OC)c1C (stereo not drawn)	6	4	x	x	4	x	x	x
Nc1cc(=O)[nH]c(SCC(=O)Nc2ccc(N3CCOCC3)cc2)n1	x	x	x	x	-2	x	x	x
COc1ccc(C2=CC3=C(Br)C(=O)C(C)(OC(=O)c4cccs4)C(=O)C3=CO2)cc1 (stereo not drawn)	42*	20	x	x	13	x	20	51*
Cc1ccc(N2C(=O)[C@@H]3[C@H](C2=O)C2c4ccccc4C=CN2[C@@H]3C(=O)c2ccco2)c(C)c1 (stereo partly drawn)	63*	73*	x	x	62*	x	44*	59*
Cc1cc(C(=O)NN)n[nH]1	56*	3	-24	8	3	x	1	7
C=CCOc1ccc(C2C(C(=O)c3cccs3)=C(O)C(=O)N2c2nnc(C)s2)cc1 (stereo not drawn)	100*	100*	x	x	74*	x	90*	115*
CC(C)CCNC(=O)C1CCN(S(=O)(=O)c2ccc(-n3cnnn3)cc2)CC1	8	6	x	x	-6	x	x	x
COC(=O)CC/C(O)=C1\C(=O)CC(C)(C)CC1=NCCc1nc2ccccc2[nH]1	8	5	-13	-13	2	-3	x	x

From PubChem BioAssay
